The text below walks through data of ChEMBL document CHEMBL1961873, “Compounds: GSK PKIS; Assays: Nanosyn kinase panel” (2012).

Assay [1] has as its target T1, Ephrin type-B receptor 2 (Homo sapiens) (UniProt P29323).
T1 sequence (whole entry): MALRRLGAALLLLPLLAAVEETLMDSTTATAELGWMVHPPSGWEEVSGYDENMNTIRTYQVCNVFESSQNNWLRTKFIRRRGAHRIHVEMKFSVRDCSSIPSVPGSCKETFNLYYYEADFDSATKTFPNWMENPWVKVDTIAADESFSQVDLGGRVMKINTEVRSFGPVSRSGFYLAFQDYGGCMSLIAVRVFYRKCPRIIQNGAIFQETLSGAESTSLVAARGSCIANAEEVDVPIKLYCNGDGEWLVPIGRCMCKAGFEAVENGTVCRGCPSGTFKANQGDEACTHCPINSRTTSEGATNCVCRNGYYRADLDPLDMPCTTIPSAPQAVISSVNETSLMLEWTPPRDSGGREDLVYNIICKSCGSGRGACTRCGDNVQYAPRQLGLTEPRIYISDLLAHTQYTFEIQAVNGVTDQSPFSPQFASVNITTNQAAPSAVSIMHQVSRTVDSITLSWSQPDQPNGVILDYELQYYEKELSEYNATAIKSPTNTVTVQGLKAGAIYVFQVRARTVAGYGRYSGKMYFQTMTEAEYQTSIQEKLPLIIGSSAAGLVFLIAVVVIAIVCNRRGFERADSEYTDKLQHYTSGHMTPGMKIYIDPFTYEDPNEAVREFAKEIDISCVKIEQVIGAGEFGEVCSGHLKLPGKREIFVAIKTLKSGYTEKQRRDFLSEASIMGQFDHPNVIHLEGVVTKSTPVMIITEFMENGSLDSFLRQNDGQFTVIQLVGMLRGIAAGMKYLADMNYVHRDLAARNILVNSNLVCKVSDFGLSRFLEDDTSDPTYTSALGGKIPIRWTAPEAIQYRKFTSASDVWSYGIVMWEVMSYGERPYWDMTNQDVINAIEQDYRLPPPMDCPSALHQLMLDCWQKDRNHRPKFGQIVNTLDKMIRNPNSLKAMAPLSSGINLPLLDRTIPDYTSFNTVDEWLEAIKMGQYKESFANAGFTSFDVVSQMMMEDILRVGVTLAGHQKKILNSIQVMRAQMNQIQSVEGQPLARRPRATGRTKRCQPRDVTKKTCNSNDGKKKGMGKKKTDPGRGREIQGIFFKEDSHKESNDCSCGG
Particulars: at 1 µM.

Assay [2] deals with T2, Ephrin type-B receptor 3 (Homo sapiens) (UniProt P54753).
T2 sequence (whole entry): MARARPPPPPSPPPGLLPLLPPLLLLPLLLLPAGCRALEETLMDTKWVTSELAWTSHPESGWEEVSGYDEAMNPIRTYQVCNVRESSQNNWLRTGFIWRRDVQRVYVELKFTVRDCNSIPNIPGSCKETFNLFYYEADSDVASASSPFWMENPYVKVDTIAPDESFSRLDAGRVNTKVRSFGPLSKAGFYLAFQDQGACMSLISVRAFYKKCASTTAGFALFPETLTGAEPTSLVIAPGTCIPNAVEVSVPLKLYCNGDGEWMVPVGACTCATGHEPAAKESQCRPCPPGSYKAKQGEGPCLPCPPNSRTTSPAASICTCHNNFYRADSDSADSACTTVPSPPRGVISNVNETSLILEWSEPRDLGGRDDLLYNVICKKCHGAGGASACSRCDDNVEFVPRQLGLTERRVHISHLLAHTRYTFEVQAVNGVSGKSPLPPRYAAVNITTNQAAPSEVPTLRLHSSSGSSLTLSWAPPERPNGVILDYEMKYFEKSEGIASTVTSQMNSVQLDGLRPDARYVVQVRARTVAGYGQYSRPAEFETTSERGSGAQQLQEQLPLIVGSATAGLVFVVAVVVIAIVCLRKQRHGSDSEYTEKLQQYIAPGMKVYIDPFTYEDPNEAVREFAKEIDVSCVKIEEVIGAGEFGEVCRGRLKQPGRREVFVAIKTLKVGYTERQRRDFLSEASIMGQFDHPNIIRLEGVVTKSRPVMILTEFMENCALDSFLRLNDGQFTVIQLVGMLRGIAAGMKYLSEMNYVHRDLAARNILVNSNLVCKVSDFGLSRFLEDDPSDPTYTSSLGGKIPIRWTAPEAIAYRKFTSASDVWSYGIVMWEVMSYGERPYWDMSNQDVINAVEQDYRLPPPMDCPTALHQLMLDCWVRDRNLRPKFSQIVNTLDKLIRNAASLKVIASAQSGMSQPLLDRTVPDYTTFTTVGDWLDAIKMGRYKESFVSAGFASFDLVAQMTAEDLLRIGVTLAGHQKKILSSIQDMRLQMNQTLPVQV
Particulars: at 0.1 µM.

In assay [3] the target is T2, Ephrin type-B receptor 3 (Homo sapiens). The following applies: at 1 µM.
The target in assay [4] is T3, Ephrin type-B receptor 4 (Homo sapiens) (UniProt P54760).
T3 sequence (whole entry): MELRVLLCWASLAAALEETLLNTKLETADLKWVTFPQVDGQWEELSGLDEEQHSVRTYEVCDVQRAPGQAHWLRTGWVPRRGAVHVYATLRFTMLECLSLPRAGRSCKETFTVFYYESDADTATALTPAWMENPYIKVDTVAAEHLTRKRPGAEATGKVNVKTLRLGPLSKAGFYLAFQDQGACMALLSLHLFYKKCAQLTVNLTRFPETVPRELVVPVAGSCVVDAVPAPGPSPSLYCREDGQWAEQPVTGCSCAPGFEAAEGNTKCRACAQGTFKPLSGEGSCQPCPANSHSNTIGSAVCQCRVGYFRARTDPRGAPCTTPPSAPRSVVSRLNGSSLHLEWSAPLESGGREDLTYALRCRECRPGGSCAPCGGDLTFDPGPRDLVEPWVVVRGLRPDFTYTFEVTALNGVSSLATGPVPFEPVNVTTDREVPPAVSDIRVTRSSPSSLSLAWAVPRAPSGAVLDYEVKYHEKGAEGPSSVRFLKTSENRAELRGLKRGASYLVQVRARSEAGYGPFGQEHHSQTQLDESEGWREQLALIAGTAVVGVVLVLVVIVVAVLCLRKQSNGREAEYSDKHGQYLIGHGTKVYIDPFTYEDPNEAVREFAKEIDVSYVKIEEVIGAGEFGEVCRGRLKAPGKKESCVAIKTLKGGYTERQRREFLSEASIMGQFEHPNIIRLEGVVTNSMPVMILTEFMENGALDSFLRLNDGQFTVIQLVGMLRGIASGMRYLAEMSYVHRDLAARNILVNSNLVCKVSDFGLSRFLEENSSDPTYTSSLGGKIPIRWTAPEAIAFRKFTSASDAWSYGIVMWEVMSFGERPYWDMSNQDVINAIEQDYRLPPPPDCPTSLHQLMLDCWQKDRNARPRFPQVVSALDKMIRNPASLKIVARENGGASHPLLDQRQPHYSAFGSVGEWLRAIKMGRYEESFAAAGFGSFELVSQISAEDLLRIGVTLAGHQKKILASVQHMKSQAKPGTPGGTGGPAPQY
The following applies: at 0.1 µM.

Assay [5] concerns the target T3, Ephrin type-B receptor 4 (Homo sapiens). The following applies: at 1 µM.
The target in assay [6] is Receptor tyrosine-protein kinase erbB-2 (Homo sapiens) (UniProt P04626). The following applies: at 0.1 µM.
Assay [7] shares this target. The following applies: at 1 µM.
The target in assay [8] is Receptor tyrosine-protein kinase erbB-4 (Homo sapiens) (UniProt Q15303). The following applies: at 0.1 µM.
Assay [9] has the same target. Particulars: at 1 µM.
In assay [10] the target is Tyrosine-protein kinase Fer (Homo sapiens) (UniProt P16591). The following applies: at 0.1 µM.
Chain of Tyrosine-protein kinase Fer (Homo sapiens) (P16591 whole entry, looked up): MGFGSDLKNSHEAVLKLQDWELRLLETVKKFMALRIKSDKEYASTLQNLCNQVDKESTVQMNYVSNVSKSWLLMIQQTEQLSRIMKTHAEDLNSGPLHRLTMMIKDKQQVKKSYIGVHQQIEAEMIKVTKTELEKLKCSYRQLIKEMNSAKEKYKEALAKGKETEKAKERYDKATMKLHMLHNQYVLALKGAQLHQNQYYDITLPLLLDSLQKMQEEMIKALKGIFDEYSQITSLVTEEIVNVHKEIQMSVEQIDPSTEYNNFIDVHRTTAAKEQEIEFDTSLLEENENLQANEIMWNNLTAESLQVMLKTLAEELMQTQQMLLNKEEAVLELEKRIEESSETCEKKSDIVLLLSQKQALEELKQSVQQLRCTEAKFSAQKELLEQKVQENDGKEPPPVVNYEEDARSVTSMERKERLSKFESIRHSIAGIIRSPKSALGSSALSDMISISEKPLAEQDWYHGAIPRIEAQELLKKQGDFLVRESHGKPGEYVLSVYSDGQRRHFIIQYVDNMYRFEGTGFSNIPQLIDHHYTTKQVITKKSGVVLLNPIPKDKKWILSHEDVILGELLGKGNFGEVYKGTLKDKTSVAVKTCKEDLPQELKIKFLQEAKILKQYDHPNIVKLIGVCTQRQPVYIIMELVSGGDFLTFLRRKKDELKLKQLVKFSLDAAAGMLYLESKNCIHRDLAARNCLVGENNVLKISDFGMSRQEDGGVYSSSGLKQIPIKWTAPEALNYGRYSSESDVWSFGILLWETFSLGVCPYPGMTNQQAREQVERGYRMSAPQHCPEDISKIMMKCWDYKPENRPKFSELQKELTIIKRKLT
Assay [11] shares this target. Particulars: at 1 µM.
In assay [12] the target is Tyrosine-protein kinase Fes/Fps (Homo sapiens) (UniProt P07332). Particulars: at 0.1 µM.
Chain of Tyrosine-protein kinase Fes/Fps (Homo sapiens) (P07332 whole entry): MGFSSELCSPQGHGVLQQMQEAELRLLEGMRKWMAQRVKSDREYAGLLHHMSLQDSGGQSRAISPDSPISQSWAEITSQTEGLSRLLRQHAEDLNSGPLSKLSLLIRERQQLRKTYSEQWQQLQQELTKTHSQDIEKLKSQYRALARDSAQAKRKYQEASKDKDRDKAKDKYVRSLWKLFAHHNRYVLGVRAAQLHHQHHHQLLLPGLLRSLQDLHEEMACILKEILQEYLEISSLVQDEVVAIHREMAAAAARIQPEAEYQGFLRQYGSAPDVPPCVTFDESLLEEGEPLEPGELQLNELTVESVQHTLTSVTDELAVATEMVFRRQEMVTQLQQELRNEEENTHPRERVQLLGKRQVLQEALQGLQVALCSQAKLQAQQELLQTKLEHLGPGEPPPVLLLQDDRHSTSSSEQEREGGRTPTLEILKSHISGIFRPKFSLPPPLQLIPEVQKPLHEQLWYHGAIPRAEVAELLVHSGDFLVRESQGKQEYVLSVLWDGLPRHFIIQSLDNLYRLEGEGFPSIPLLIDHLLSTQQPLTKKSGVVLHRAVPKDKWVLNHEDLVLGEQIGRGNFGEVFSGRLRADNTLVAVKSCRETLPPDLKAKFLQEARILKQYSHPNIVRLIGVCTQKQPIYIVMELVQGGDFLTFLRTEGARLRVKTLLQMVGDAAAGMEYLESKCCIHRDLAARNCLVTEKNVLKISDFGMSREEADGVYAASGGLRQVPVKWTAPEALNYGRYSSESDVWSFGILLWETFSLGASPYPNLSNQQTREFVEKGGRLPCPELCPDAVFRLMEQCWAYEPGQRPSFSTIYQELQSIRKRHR
The target is the same in assay [13]. The following applies: at 1 µM.
For assay [14], the target named is Fibroblast growth factor receptor 1 (Homo sapiens) (UniProt P11362). Particulars: at 0.1 µM.
Chain of Fibroblast growth factor receptor 1 (Homo sapiens) (P11362 22-822 limits assumed): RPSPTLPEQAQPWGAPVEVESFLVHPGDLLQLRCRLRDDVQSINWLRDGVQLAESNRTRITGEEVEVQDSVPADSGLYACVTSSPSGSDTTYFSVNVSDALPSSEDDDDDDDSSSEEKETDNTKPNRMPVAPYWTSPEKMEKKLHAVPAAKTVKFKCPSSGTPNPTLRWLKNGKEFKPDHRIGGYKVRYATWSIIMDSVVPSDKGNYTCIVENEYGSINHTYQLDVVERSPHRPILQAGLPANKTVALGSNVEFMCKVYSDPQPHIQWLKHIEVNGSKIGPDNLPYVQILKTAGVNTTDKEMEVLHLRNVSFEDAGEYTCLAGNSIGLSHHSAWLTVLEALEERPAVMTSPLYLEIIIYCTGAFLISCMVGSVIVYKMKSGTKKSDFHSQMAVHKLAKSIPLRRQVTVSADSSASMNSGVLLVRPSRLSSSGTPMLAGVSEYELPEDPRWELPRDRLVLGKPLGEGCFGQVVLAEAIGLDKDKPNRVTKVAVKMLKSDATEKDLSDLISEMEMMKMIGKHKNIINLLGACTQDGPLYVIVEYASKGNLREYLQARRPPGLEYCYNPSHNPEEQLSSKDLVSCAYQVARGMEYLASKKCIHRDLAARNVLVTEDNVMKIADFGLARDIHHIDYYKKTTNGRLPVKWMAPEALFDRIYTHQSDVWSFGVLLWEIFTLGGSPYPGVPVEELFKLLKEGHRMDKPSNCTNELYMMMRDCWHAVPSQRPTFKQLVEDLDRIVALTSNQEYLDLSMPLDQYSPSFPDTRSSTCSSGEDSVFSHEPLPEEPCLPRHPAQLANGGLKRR
For assay [15] the target is unchanged. The following applies: at 1 µM.
Assay [16] has as its target Fibroblast growth factor receptor 2 (Homo sapiens) (UniProt P21802). The following applies: at 0.1 µM.
Assay [17] has the same target. The following applies: at 1 µM.
The target of assay [18] is Fibroblast growth factor receptor 3 (Homo sapiens) (UniProt P22607). The following applies: at 0.1 µM.
Chain of Fibroblast growth factor receptor 3 (Homo sapiens) (P22607 23-806 limits assumed): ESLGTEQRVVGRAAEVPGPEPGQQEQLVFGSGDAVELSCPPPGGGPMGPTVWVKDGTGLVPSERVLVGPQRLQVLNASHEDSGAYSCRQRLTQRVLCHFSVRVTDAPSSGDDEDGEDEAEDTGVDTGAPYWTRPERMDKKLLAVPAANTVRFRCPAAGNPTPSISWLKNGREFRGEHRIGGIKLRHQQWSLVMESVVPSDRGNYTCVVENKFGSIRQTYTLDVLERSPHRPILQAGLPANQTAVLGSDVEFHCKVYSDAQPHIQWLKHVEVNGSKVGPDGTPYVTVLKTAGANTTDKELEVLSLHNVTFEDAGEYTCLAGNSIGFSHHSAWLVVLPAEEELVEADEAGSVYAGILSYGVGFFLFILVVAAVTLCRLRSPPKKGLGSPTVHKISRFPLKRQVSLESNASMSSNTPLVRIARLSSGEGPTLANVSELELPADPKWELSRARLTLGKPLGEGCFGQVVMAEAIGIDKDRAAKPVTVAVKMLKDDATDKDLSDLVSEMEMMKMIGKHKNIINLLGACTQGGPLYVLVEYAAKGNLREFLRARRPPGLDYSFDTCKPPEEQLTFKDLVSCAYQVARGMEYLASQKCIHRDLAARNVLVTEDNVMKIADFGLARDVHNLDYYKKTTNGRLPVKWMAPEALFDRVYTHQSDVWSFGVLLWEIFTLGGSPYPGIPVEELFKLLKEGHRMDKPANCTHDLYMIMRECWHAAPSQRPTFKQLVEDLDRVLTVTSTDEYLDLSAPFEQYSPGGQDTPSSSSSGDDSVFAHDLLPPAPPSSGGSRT
Assay [19] shares this target. The following applies: at 1 µM.
In assay [20] the target is Fibroblast growth factor receptor 4 (Homo sapiens) (UniProt P22455). Particulars: at 0.1 µM.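 Also: values are mean percent inhibition of FGFR4.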
Chain of Fibroblast growth factor receptor 4 (Homo sapiens) (P22455 22-802 limits assumed): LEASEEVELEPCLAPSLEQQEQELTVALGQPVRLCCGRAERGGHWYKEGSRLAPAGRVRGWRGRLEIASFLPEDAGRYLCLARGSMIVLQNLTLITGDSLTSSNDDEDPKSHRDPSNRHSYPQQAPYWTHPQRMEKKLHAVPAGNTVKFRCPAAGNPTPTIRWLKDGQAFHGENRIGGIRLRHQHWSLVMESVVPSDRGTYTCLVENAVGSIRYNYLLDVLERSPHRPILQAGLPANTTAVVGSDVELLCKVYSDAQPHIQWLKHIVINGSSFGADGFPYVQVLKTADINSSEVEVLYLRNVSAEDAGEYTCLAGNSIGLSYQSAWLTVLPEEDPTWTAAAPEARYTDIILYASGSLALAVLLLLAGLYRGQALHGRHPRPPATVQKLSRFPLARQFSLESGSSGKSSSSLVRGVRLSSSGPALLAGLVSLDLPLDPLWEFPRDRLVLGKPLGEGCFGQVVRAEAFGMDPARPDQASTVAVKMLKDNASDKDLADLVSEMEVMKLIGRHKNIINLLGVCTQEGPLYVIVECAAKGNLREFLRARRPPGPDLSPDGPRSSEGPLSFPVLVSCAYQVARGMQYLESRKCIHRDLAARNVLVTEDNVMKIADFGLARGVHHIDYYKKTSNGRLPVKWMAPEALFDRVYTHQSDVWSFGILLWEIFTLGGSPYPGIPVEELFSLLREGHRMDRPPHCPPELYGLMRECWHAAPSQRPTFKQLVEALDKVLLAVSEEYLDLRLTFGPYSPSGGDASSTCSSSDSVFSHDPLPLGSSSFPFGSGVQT

Chain of Fibroblast growth factor receptor 2 (Homo sapiens) (P21802 22-821 limits assumed): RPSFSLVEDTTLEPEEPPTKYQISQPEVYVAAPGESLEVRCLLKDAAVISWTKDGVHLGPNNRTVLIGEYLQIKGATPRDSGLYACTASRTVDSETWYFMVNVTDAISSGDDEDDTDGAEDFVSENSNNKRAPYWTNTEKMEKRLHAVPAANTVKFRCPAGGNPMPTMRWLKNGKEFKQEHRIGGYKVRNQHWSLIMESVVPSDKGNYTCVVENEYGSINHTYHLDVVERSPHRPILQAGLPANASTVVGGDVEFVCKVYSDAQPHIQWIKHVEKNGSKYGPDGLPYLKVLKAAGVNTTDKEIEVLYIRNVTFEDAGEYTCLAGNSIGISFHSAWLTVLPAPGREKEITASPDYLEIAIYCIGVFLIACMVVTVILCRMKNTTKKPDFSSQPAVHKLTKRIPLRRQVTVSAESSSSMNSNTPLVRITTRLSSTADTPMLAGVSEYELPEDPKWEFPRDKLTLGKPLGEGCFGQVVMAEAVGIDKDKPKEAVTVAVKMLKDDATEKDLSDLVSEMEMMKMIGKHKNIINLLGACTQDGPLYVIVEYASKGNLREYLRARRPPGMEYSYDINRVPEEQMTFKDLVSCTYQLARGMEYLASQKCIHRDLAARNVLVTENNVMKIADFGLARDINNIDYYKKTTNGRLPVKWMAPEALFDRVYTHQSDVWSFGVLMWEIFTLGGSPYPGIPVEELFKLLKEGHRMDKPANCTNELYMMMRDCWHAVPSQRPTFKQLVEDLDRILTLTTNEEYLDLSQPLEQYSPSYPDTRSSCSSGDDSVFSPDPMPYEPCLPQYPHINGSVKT

Consider `c1ccc(COc2ccc(Nc3ncnc4ccc(-c5ccco5)cc34)cc2)cc1`, for which the inhibition is 1.06% in assay [1]; 0.82% in assay [2]; 3.5% in assay [3]; -0.6% in [4]; 1.67% in [5]; -0.16% in [6]. Further, the inhibition in assay [7] came to 20%; in assay [8], 20.1%; in assay [9], 79.3%; in assay [10], 1.72%; in assay [11], 4.05%; in [12], 2.03%. The inhibition in assay [13] is 1.74%; in assay [14] it was -8.22%; in [15], -7.82%; in assay [16], 1.65%; in assay [17], 8.16%; in [18], 2.01%. The inhibition in [19] was determined as 7.69%; in [20], 3.87%.

For `COc1cc2ncn(-c3cc(OCc4ccccc4C(F)(F)F)c(C(=O)N(C)C)s3)c2cc1OC`, the inhibition is 3.29% in assay [1]; 2.32% in assay [2]; 0.33% in [3]; -1.02% in [4]; 1.55% in assay [5]; 0.2% in assay [6]. For the same compound, the inhibition in [7] was -1.05%; in assay [8], 2.15%; in assay [10] it was -0.2%; in [11], 3.02%; in assay [12], 0.2%; in assay [13], 0.64%. Also, the inhibition in assay [14] was -1.23%; in [15], 10.3%; in assay [16], 2.76%; in [17], 20.8%; in assay [18], 1.53%; in assay [19] it was 8.98%. Besides, in assay [20], the inhibition is -1.7%.

With `CCCN(CCS(C)(=O)=O)Cc1ccc(-c2ccc3ncnc(Nc4ccc(OCc5cccc(F)c5)c(Cl)c4)c3c2)o1`, the inhibition in assay [1] was 5.21%; in assay [2], 4.42%; in [3], 2.17%; in assay [4], 3.87%; in assay [5], 1.36%; in assay [6] it was 19.1%. The inhibition was found to be 82.1% in assay [7]; 76.3% in assay [8]; 79.2% in [9]; 2.14% in assay [10]; 5.25% in assay [11]; 1.38% in [12]. In addition, the inhibition in assay [13] was 1.43%; in assay [14] it was 3.02%; in assay [15] it was 2.95%; in assay [16] it was -0.3%; in assay [17], 2.2%; in assay [18], 3.56%. In addition, the inhibition in assay [19] worked out at 2.41%; in assay [20] it was 1.61%.

For `O=C(O[C@H]1CN[C@H](C#Cc2cc3ncnc(Nc4ccc(Cc5ccccc5)cc4)c3s2)C1)N1CCOCC1`, the inhibition in assay [1] is 6.03%; in assay [2], 4.37%; in assay [3], 3.49%; in assay [4] it was -0.73%; in assay [5] it was 1.41%; in assay [8] it was 112%. In addition, the inhibition in assay [9] is 107%; in [10], -1.21%; in [11], -0.65%; in assay [12], 1.87%; in assay [13], 1.71%; in assay [14], 1.97%. Besides, the inhibition came to 2.47% in assay [15]; 2.52% in [16]; 1.51% in assay [17]; 1.73% in [18]; 0.73% in [19]; 4.79% in assay [20].

`CCn1c(-c2nonc2N)nc2cnc(Oc3cccc(NC(=O)c4ccc(N(C)C)cc4)c3)cc21`: the inhibition in [1] is 7.72%; in assay [2] it was 4.18%; in assay [3], 3.26%; in [4], 0.67%; in assay [5] it was 0.71%; in assay [6], 1.13%. Further, the inhibition was -0.18% in assay [7]; 8.23% in assay [8]; 9.63% in assay [9]; 1.16% in assay [10]; 2.5% in assay [11]; 0.77% in assay [12]. The inhibition in assay [13] was 1.31%; in assay [14], 3.11%; in assay [15], 0.12%; in [16] it was -0.14%; in assay [17], 3.9%; in [18], 2.5%. The inhibition was determined as 3.54% in assay [19] and 1.51% in assay [20].

Consider `COc1ccc(-c2cc3c(N)ncnc3o2)cc1`, for which the inhibition was 4.07% in assay [1]; -1.39% in assay [2]; 0.05% in assay [3]; 0.49% in assay [4]; 0.16% in [5]; -0.84% in assay [6]. The inhibition in assay [7] was 0.38%; in assay [8], -1.91%; in [9] it was 1.85%; in assay [10], -0.15%; in assay [11] it was 1.69%; in [12], -0.35%. In addition, the inhibition in assay [13] was -0.8%; in [14] it was -5.35%; in assay [16], -1.74%; in [17], -4.78%; in [18], -0.11%; in assay [19], -2.94%. The inhibition in assay [20] stood at 2.88%.

Take `Nc1ncc(-c2cccc(S(N)(=O)=O)c2)c2scc(-c3ccc(F)c(Cl)c3)c12`: the inhibition in assay [1] was 88.7%; in assay [2], 9.18%; in assay [3], 22%; in assay [4], 49.3%; in [5] it was 87.1%; in assay [6], 4.06%. Also, the inhibition in [7] worked out at 6.32%; in assay [8], 13.2%; in assay [9], 29.6%; in assay [10] it was 5.25%; in [11], 30%; in [12] it was 4%. The inhibition in [13] was found to be 7.1%; in assay [14] it was 2.01%; in assay [15], 16.1%; in assay [16], 8.86%; in assay [17], 32.8%; in [18], 6.12%. The inhibition was 23.3% in assay [19] and 2.27% in assay [20].

One may read the inhibition as the drop in the measured response relative to a control, in per cent.
